Among the data in PubChem BioAssay are composite z-score and z-score values, retold here.

Assay [1] concerns Plasmodium falciparum Sir2 (PF13_0152, Sir2A). The assay is described as follows: pfSir2 binders on small-molecule microarrays, primary screen, biochemical, small-molecule microarray, 635 nm fluorescence (AID 1098).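 Also: score merges spot fluorescence intensity with its signal-to-noise ratio.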 The settings on record: small-molecule microarray binding, fluorescence 635 nm; higher = more signal.
The nature of assay [2]: small-molecule microarray binders of probe aDKK1, primary screen, biochemical, biotinylated probe, 635/667 nm fluorescence (AID 1099).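 Also: score merges 667nm spot fluorescence with signal to noise across triplicate slides.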 The settings on record: higher = more signal.
Assay [3] can be described thus: small-molecule microarray binders of probe aCHRDL2, primary screen, biochemical, biotinylated probe, 635/667 nm fluorescence (AID 1100). The settings on record: higher = more signal.
Assay [4] is described as follows: splicing luciferase reporter signal modulators, primary screen, spliceosome inhibition project, cell-based, HEK293, splice +/- reporter (AID 1101).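 Also: HEK293 cells carrying a splicing-competent luciferase reporter gene; test concentration not given here.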 The settings on record: luminescence, 24 h, higher = more signal, called active from +8 up or from −8 down. (In a reporter assay the amount or activity of a reporter protein is the signal.)
Assay [5] deals with Fibroblast growth factor 10 (Homo sapiens) (UniProt O15520). The assay is described as follows: FGF10 binders on small-molecule microarrays, primary screen, biochemical, small-molecule microarray, 635 nm fluorescence (AID 1102). The note with it: FGF10 binding, fluorescence 635 nm, higher = more signal.
Sequence of Fibroblast growth factor 10 (Homo sapiens) (O15520 whole entry, looked up): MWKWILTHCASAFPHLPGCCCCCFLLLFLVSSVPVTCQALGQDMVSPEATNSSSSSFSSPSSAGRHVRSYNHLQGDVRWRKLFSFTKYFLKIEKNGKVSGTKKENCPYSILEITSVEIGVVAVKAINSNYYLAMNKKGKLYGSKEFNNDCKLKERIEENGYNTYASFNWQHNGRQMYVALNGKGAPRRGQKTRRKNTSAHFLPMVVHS
Assay [6] concerns glycogen synthase kinase-3 (GSK3A per assay name; protocol says GSK3B). Nature of the assay: GSK3 binders on small-molecule microarrays, primary screen, biochemical, small-molecule microarray, 635 nm fluorescence, GSK3A (AID 1103). Also: the record names both GSK3A and GSK3B. The settings on record: small-molecule microarray binding, fluorescence 635 nm; higher = more signal.
Assay [7] deals with Epidermal growth factor receptor (Homo sapiens) (UniProt P00533). Nature of the assay: EGFR binders on small-molecule microarrays, primary screen, biochemical, small-molecule microarray, 635 nm fluorescence (AID 1104).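 Also: score merges 667 nm emission intensity with spot signal to noise over triplicate slides.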 The note with it: EGFR binding, higher = more signal.
Sequence of Epidermal growth factor receptor (Homo sapiens) (P00533 whole entry, looked up): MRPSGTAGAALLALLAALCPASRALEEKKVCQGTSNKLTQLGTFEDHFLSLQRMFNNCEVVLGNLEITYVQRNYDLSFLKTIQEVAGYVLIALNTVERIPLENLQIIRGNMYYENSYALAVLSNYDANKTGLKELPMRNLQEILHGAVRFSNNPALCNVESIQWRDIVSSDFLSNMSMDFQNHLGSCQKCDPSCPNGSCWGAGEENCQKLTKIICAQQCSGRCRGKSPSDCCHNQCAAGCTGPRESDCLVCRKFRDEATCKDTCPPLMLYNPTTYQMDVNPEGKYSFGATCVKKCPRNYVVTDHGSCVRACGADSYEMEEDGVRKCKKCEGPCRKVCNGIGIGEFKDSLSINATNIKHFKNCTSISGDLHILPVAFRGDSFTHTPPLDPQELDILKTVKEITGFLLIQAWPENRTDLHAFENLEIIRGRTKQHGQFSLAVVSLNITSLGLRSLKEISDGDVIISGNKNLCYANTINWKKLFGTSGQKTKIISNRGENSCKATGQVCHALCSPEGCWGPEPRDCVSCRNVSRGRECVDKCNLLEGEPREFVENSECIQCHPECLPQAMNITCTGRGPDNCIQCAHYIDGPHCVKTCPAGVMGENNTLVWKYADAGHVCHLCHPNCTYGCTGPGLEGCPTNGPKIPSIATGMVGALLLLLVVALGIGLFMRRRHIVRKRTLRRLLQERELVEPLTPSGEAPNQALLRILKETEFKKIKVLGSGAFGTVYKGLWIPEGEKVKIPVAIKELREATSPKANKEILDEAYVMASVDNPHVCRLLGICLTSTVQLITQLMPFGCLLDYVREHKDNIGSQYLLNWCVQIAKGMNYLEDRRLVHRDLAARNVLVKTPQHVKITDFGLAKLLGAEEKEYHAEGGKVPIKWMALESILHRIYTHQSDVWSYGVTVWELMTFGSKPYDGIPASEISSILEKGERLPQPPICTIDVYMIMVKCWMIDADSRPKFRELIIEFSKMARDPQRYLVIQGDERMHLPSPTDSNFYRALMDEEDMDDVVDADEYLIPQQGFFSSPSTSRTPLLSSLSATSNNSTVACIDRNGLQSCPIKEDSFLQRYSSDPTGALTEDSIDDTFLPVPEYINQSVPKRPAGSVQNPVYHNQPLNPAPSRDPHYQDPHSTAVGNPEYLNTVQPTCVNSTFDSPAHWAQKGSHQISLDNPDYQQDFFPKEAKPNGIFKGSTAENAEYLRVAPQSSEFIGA
Assay [8] has as its target Follistatin-related protein 3 (Homo sapiens) (UniProt O95633). Nature of the assay: FSTL3 binders on small-molecule microarrays, primary screen, biochemical, small-molecule microarray, 635 nm fluorescence (AID 1105).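 Also: score merges emission near 667 nm and signal to noise per printed spot across three slides.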 The note with it: FSTL3 binding, higher = more signal.
Assay [9] deals with Dickkopf-related protein 1 (Homo sapiens) (UniProt O94907). The assay is described as follows: DKK1 binders on small-molecule microarrays, primary screen, biochemical, small-molecule microarray, 635 nm fluorescence scan (AID 1106).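 Also: score merges emission near 667 nm with signal to noise over three replicate slides.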 The settings on record: DKK1 binding, higher = more signal.
Sequence of Dickkopf-related protein 1 (Homo sapiens) (O94907 whole entry, looked up): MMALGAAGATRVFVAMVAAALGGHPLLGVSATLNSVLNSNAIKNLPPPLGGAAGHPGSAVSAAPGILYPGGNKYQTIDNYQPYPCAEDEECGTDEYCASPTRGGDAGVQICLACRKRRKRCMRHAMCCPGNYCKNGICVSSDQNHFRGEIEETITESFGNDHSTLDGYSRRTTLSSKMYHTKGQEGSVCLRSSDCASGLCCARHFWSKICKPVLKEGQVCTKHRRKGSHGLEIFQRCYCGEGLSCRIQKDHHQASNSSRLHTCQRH
In assay [10] the test system is Inhibin beta A chain (activin A). The assay is described as follows: INHBA (activin A) binders on microarrays, primary screen, biochemical, small-molecule microarray, 635 nm fluorescence scan (AID 1107).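 Also: mouse activin A protein probed at 4.33 µg/mL on printed slides; score merges bound-protein fluorescence near 667 nm with spot signal-to-noise.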 The note with it: small-molecule microarray binding, higher = more signal.
In assay [11] the test system is Human papillomavirus type 1a protein E7 (residues 44-93). The assay is described as follows: HPV1a E7 fragment binders on microarrays, primary screen, biochemical, small-molecule microarray, residues 44-93, 635 nm fluorescence (AID 1108).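 Also: E7 fragment applied at 1 µg/mL in TBST for 1 h at 4 C; score combines spot fluorescence with its signal to noise ratio.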 The settings on record: small-molecule microarray binding, fluorescence 635 nm; higher = more signal.
Assay [12] in a line: modulators of HCV replicon luciferase signal, primary screen, HCV replication inhibitor project, Huh7 cells, luciferase reporter (AID 1109).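 Also: huh7 hepatoma cells harbouring a luciferase neomycin HCV replicon reporter; luciferase luminescence as measure of HCV replicon replication; test concentration not given here.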 The settings on record: 48 h, higher = more signal. In general terms: In antiviral work, replicon cells carry a viral genome segment that copies itself.
Assay [13] concerns the target Left-right determination factor 2 (Homo sapiens) (UniProt O00292). Nature of the assay: LEFTY2 binders on small-molecule microarrays, primary screen, biochemical, small-molecule microarray, 635 nm fluorescence scan (AID 1110). The note with it: LEFTY2 binding, higher = more signal.
The target in assay [14] is Calmodulin-1 (Homo sapiens) (UniProt P0DP23). Nature of the assay: CALM1 binders on microarrays, EGTA buffer, profiling panel, biochemical, small-molecule microarray, Cy5-labelled CALM1 (AID 1111).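 Also: labelled calmodulin applied in Tris saline Tween buffer holding calcium plus EGTA and DTT.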 The settings on record: Cy5-CALM1 binding fluorescence, higher = more signal.
The target is the same in assay [15]. Nature of the assay: calcium-bound CALM1 binders on microarrays, profiling panel, artefact control for SMM control-protein annotation, biochemical, small-molecule microarray, Cy5-labelled CALM1, plus calcium (AID 1112).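 Also: score merges spot fluorescence with signal to noise from triplicate slides.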 The settings on record: Cy5-CALM1 binding fluorescence, higher = more signal.
A short description of assay [16]: small-molecule microarray binders of probe aWnt5a, primary screen, biochemical, biotinylated probe, 635/667 nm fluorescence (AID 1113).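 Also: score merges 667 nm fluorescence intensity with signal-to-noise per printed feature.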 The note with it: higher = more signal.
Assay [17] in a line: small-molecule microarray binders of probe aShh, primary screen, biochemical, biotinylated probe, 635/667 nm fluorescence (AID 1114).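 Also: probe is biotin-labelled aShh protein from a stem cell growth factor screen; measures binding of labelled protein to compounds printed on the slide; score merges feature fluorescence at 667 nm with signal-to-noise.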 The settings on record: higher = more signal.
Assay [18] can be described thus: small-molecule microarray binders of probe aNog, primary screen, biochemical, biotinylated probe, 635/667 nm fluorescence (AID 1115).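 Also: probe is biotinylated aNog protein used at 0.15 µg/mL for 1 h at 4 C; z-score combines 667 nm fluorescence of each spot with its signal to noise.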 The settings on record: higher = more signal.
Assay [19] has as its target Torsin-1A-interacting protein 1 (Homo sapiens) (UniProt Q5JTV8). The assay is described as follows: LAP1 binders from COS7 cell lysate, primary screen, small-molecule microarray, 635/667 nm fluorescence (AID 1116). The settings on record: COS7-hLAP1 lysate binding, 635 nm fluorescence, higher = more signal.
Assay [20] has as its target Alpha-bungarotoxin (Bungarus multicinctus) (UniProt P60615). Nature of the assay: alpha-bungarotoxin binders on microarray, profiling panel, artefact control for SMM control protein annotation, biochemical, small-molecule microarray, Alexa647 label, 635/667 nm fluorescence (AID 1117). The settings on record: alpha-BTX-A647 binding fluorescence, higher = more signal.

The source made the active and inactive calls.

Sequence of Alpha-bungarotoxin (Bungarus multicinctus) (P60615 whole entry, looked up): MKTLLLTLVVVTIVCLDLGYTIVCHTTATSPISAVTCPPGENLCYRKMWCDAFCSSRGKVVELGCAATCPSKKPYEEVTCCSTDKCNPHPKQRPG
Sequence of Torsin-1A-interacting protein 1 (Homo sapiens) (Q5JTV8 whole entry, looked up): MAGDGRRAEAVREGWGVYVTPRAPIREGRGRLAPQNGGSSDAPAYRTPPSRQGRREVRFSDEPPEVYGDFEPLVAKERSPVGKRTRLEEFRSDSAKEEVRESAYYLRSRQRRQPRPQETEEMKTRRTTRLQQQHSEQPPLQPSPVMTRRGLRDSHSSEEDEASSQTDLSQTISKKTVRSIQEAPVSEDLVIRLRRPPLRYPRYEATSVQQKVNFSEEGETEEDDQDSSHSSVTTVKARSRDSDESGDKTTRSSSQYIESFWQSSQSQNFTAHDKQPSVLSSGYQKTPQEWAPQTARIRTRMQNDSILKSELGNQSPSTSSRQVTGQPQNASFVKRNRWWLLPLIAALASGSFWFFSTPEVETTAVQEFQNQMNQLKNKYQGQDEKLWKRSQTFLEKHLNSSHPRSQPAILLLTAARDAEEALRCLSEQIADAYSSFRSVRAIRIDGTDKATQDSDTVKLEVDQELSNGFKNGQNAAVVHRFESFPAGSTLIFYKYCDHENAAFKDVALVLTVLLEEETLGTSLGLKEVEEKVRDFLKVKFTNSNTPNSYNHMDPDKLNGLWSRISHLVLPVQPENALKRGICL
Sequence of Follistatin-related protein 3 (Homo sapiens) (O95633 whole entry, looked up): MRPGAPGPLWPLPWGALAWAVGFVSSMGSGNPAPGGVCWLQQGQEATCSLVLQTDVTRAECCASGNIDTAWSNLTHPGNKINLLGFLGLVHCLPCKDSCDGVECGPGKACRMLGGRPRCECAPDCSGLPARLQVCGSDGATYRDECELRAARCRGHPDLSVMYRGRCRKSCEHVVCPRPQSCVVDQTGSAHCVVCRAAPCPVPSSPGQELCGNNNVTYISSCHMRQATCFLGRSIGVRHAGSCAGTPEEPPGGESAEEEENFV
Sequence of Left-right determination factor 2 (Homo sapiens) (O00292 whole entry, looked up): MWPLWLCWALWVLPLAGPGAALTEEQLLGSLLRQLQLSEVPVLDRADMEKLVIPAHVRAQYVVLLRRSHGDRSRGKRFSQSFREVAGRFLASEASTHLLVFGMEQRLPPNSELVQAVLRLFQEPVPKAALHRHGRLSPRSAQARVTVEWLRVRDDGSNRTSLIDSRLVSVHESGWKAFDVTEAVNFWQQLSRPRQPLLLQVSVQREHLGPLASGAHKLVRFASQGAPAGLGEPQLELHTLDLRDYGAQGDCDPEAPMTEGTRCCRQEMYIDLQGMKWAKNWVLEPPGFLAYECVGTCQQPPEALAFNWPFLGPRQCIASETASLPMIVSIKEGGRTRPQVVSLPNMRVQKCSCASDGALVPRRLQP

`CCCNC(=O)[C@@]1(Sc2ccc(C)cc2)CC(=O)N(Cc2ccccc2C(F)(F)F)[C@@H]1c1ccc(CO)cc1I`: the composite z-score in [1] was 1.53; in assay [2], 0.277; in assay [3], 0.726; in assay [5], 0.441; in assay [6], 0.119; in assay [7], -0.293. In addition, the composite z-score in [8] is 1.01; in assay [9], 0.262; in assay [10] it was 1.24; in assay [11], 1.38; in [13] it was -0.0375; in assay [14], -0.214. For the same compound, the composite z-score in [15] is -0.611; in assay [16] it was -0.0519; in assay [17], 0.0639; in assay [18], 0.134; in assay [19], 0.332; in assay [20], 1.62. In addition, the z-score in assay [4] was -1.6 (inactive); in assay [12] it was -1.91.

For the compound `C#CCOc1ccc(C[C@@H](C(=O)OC)N(CC#C)[C@@H](/C=C/C2CC2)[C@H](O)Cc2ccccc2)cc1`, the composite z-score was -0.103 in [1]; -0.285 in assay [2]; 0.846 in assay [3]; -0.327 in assay [5]; -0.829 in assay [6]; -0.92 in [7]. Moreover, the composite z-score in assay [8] was -0.806; in assay [9], -0.429; in assay [10], 0.899; in [11], -0.802; in assay [13], -0.336; in assay [14], -1.1. The composite z-score in assay [15] was -1.69; in assay [16] it was -0.2; in assay [17] it was -0.221; in assay [18], -0.337; in [19] it was 0.255; in assay [20], -0.335. For the same compound, the z-score in [4] is 0.0683 (inactive); in assay [12], -2.06.

On to `O=C1NC(=O)C2C1C=CC(C(O)C=Cc1ccc([N+](=O)[O-])cc1)N2Nc1ccc(Cl)cc1Cl` (stereo not given), for which the composite z-score in [1] was 0.373; in assay [2] it was 1.19; in assay [3], 1.17; in assay [5], 0.641; in assay [6], 0.364; in [7] it was 0.41. Also, the composite z-score was found to be 1.02 in assay [8]; 0.0567 in assay [9]; 1.11 in [10]; 0.0788 in assay [11]; 0.0391 in assay [13]; 2.14 in assay [14]. Besides, the composite z-score is 0.713 in assay [15]; -0.031 in assay [16]; 0.317 in assay [17]; 0.0884 in [18]; 1.52 in assay [19]; 1.49 in assay [20]. Besides, the z-score in assay [4] is -0.509 (inactive); in assay [12] it was 0.498.

As to `C=C(C(=O)CC[C@H](OC(C)=O)c1ccccc1OCCO)C(C)C`, the composite z-score is 0.78 in assay [1]; -0.287 in assay [2]; 0.006 in [3]; 1.28 in [5]; -1.29 in assay [6]; -0.803 in [7]. For the same compound, the composite z-score is -0.226 in assay [8]; -0.284 in assay [9]; -0.139 in assay [10]; -0.949 in assay [11]; -0.343 in assay [13]; -0.296 in assay [14]. For the same compound, the composite z-score was -1.33 in assay [15]; -0.119 in [16]; -0.352 in assay [17]; -0.124 in [18]; 4.35 in assay [19]; -0.423 in assay [20]. The z-score in assay [4] was -1.94 (inactive); in assay [12], -4.51.

For the compound `COc1cc2c(cc1OC)CN(C(=O)[C@H]1[C@@H]3C(=O)O[C@@H](c4ccccc4)[C@@H](c4ccccc4)N3[C@@H](c3ccccc3OCCO)[C@]13C(=O)Nc1ccc(C#CCCO)cc13)CC2`, the composite z-score in assay [1] is 1.37; in assay [2], -0.112; in [3], -0.294; in assay [5], 0.786; in [6] it was 1.28; in assay [7] it was 0.47. The composite z-score was found to be 0.964 in assay [8]; 0.518 in assay [9]; 0.931 in assay [10]; 1.37 in [11]; 0.61 in assay [13]; 0.234 in [14]. In addition, the composite z-score in [15] was -0.114; in assay [16] it was 0.0136; in [17], -0.138; in assay [18] it was 0.194; in assay [19], 0.532; in [20], 0.862. Further, the z-score is -0.826 (inactive) in [4] and -1.79 in assay [12].

On to `CCCCC(O)C1C=CC2C(=O)N(C)C(=O)C2N1N1CCCCC1` (stereo not given), for which the composite z-score in assay [1] was 0.933; in [2] it was 0.945; in assay [3] it was 0.743; in assay [5], 0.546; in [6], -0.0038; in assay [7], 0.229. The composite z-score in [8] stood at 0.574; in assay [9], 0.0003; in assay [10] it was 1.42; in assay [11], 1.34; in [13], 0.462; in [14], 0.0471. The composite z-score in assay [15] is -0.665; in [16], 0.0251; in [17] it was 0.156; in assay [18], -0.294; in [19], 0.893; in [20], 1.16. The z-score in [4] is 0.871 (inactive); in assay [12], 0.0634.
